Assay outcomes as filed in PubChem.
Shown are actives, neighbours in structure and some others; about 6% of the full set was active somewhere.
PK Bst: alters activity of Bacillus stearothermophilus pyruvate kinase; purified pyruvate kinase, luminescence ATP production; ribose 5-phosphate activator present at AC10; 1.2% of 51,000 active; AID 361; Potency, µM; in the data active = potency below about 11 µM; inconclusive = mostly about 12 µM to 25 µM;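 the screen sought inhibitors and activators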
Tau fil binding: binders of human tau filaments; P10636; recombinant tau filaments, thioflavin S fluorescence, 15 h; filaments grown with octadecylsulfate alongside compound; Potency, µM (top dose mostly 57.1 µM); 2% of 71,000 active;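 also: actives lower thioflavin S fluorescence by blocking filaments or displacing dye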
Target sequence (P10636 whole entry, looked up): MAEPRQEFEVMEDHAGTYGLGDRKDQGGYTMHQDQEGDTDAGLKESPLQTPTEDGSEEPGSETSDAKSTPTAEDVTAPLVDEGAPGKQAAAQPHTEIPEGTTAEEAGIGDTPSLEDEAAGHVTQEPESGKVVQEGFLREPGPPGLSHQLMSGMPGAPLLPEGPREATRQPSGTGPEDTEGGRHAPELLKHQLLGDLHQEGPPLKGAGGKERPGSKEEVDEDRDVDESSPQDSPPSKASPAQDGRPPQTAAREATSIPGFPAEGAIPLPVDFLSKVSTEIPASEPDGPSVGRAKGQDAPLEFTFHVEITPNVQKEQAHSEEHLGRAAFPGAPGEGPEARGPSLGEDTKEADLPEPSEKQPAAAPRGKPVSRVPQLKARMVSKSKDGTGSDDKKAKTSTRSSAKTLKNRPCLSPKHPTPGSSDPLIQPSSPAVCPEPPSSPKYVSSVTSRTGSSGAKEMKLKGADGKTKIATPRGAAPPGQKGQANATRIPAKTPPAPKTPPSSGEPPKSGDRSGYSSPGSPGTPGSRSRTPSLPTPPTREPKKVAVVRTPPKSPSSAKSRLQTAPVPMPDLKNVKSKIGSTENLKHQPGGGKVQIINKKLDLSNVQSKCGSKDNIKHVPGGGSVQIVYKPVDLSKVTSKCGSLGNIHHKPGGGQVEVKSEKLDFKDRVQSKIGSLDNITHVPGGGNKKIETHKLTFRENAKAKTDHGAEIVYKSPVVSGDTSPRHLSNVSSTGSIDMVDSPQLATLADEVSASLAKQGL
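ThS-based fibril read: tau 1 uM final, inducer ODS 30 uM final, 37 C for 15 h, ex 450/em 510 nm.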
Pol III holo inh: inhibitors of bacterial DNA polymerase III holoenzyme. reconstituted DNA polymerase III holoenzyme replication, biochemical. Potency, µM (series often up to 57.1 µM). 0.25% of 71,000 active. AID 603
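Reconstituted *E. coli* holoenzyme (0.35 nM Pol III, 1 nM beta, 154 nM SSB, 2 nM primase) was preincubated with compound for 15 min at RT. Synthesis on 1.4 nM ssM13Gori ran 35 min, then was stopped with PicoGreen/EDTA and read as dsDNA fluorescence.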
Luciferase inh: inhibitors of firefly luciferase; Potency, µM (highest dose often 57.1 µM), most hits filed as inhibitors; P08659; 2.2% of 72,000 active; purified firefly luciferase, luminescence, 8 min; also: nearly all actives have a fitted effect of over 40% in size
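Inhibition of light generation by firefly luciferase from ATP and luciferin was profiled with concentration-response curves per sample, ATP held at 10 uM within the enzyme's linear range. Plates were read by luminescence after an 8-minute ambient incubation.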
ERK AVP inh: inhibitors of vasopressin-stimulated ERK signaling pathway; HEK293-V1b, vasopressin-stimulated pERK AlphaScreen; Potency, µM (titrated, usually from 57.5 µM), usual class: inhibitors; 0.99% of 72,000 active; AID 995; also: nearly all actives have a fitted effect of over 55% in size
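Overnight-seeded V1b-HEK293 cells in 1% FBS got compound, then vasopressin (25 nM final, 5 min, 37C), then lysis buffer. AlphaScreen detection of phospho-ERK; activity normalized to basal and full-stimulation controls.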
15-hLO inh: inhibitors of human 15-lipoxygenase (ALOX15); P16050; Potency, µM (titrated, usually from 57.1 µM), hits mostly inhibitors; 1.4% of 74,000 active; purified 15hLO-1, xylenol orange hydroperoxide absorbance; also: nearly all actives have a fitted effect of over 55% in size
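40 nM 15hLO-1 + cpd, 15 min RT; start w/ 50 uM AA (final), 6 min RT; stop/detect w/ 200 uM XO + 300 uM Fe(II) in 50 mM H2SO4, 30 min; A573/A405. Buffer 25 mM Hepes pH 7.5, 0.01% Triton X-100. No-enzyme wells as negative control.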
Large screens that a line does not name were inactive. Unless noted, calls follow the shape of the dose curve; as a rule, active = well fitted curve in the direction sought with a large enough effect; inconclusive = small, poorly fitted or top-dose-only effect, or another doubt; inactive = no such curve, though single readings can be large; an effect the other way counts as inactive or inconclusive.

Cc1cc(C)nc(Nc2nc(=O)c3ccccc3s2)n1	15-hLO inh 7.9µM (no result: PK Bst)
C[C@H]1C2=C3C(CC[C@H]4C(OCc5ccc(F)cc5C(F)(F)F)OC[C@](C)([C@@H]34)N(C(=O)OC(C)(C)C)C2)C2COC(=O)OCC21 (some centres not stated)	none (no result: PK Bst, Luciferase inh, 15-hLO inh)
Nc1nc(=O)c2[nH]cnc2n1O	none (no result: PK Bst)
COc1cccc(-c2nccc(N(C)Cc3ccco3)n2)c1	15-hLO inh inconclusive (no result: PK Bst)
COc1ccc(C2CC(=O)N3CN(c4ccc(C)c(Cl)c4)CSC3=C2C#N)cc1OC (configuration not stated)	15-hLO inh 3.2µM (no result: PK Bst)
Cc1cccc(CNc2ccnc(-c3cccc(NS(C)(=O)=O)c3)n2)c1	ERK AVP inh 13µM (no result: PK Bst)
CN1CCN(c2ncc3nc(-c4cn(C)c5ccccc45)c(=O)n(CCC#N)c3n2)CC1	15-hLO inh inconclusive (no result: PK Bst)
COC(=O)c1c(C(=O)OC)c2n(c1C)Cc1ccccc1C2	15-hLO inh 7.94µM (no result: PK Bst)
CCCN1Cc2cccc(C(=O)Nc3ccc(OC)c(OC)c3)c2C1=O	none
CCn1c(N2CCN(S(=O)(=O)c3ccccc3C(F)(F)F)CC2)nc2ccccc21	ERK AVP inh 31.6µM, 15-hLO inh inconclusive
O=C(Cc1ccccc1)Nc1cccc(N2CCCC2)c1	Tau fil binding 25.1µM
Nc1nc(CSc2n[nH]c(-c3ccccc3)n2)nc(Nc2ccccc2)n1	ERK AVP inh 25.1µM (no result: PK Bst)
O=C(Nc1ccc(-c2cn3ccsc3n2)cc1)C1CCCC1	PK Bst 2.43, Luciferase inh 2.51µM
O=C(O)c1cc(-c2ccc3cc4c(cc3c2)OCO4)nc2ccccc12	Luciferase inh 2.5µM (no result: PK Bst)
COc1ccc(C(=O)c2oc3ccccc3c2N)cc1	PK Bst inconclusive, Tau fil binding 13µM
C[C@@](N)(C(=O)O)c1cccc(CC(=O)O)c1	none (no result: PK Bst)
COc1cc(NC(=O)c2cc(-c3cccc(O)c3)on2)cc(OC)c1OC	none (no result: PK Bst)
CN(C)c1ncc2nc(-c3ccc(Cl)cc3)c(=O)n(Cc3cccs3)c2n1	none (no result: PK Bst)
C/C(=N\O)c1ccc(N2C(=O)C3CC=C(Cl)CC3C2=O)cc1 (configuration not stated)	Tau fil binding 3.16µM (no result: PK Bst)
c1ccc(-c2nc3ccccc3c3nncn23)cc1	none (no result: PK Bst)
CCCn1c(-c2ccc(F)cc2)nc2c(NCCN(C(C)C)C(C)C)nc(C)nc21	none (no result: PK Bst, Luciferase inh)
CC1CCN(C(C(=O)Nc2ccc3c(c2)OCO3)c2ccccc2)CC1 (configuration not stated)	none (no result: PK Bst)
CC1=C2[C@H](/C=C(\C)C(=O)O)CC[C@@H](C)[C@H]2CC1	none (no result: PK Bst, Luciferase inh)
c1ccc(-c2noc(-c3cccc4ccccc34)n2)nc1	PK Bst 9.6, Luciferase inh 7.9µM, ERK AVP inh inconclusive
COC(=O)c1ccc(C(=O)Nc2ccc(N)cc2N)cc1	Tau fil binding 13µM
CCN(CC)S(=O)(=O)c1cc(C(=O)NC2CCCCC2)ccc1C	Luciferase inh 13µM (no result: PK Bst)
CN(C)c1ncc2nc(-c3cc(F)cc(F)c3)c(=O)n(C[C@H]3CCCO3)c2n1	none (no result: PK Bst)
COc1ccc(OC)c(NC(=O)C2CCC(CNc3c(N4CCC(C)CC4)c(=O)c3=O)CC2)c1 (configuration not stated)	Tau fil binding 3.2µM, ERK AVP inh inconclusive (no result: PK Bst)
N[C@@H](Cc1c[nH]c2ccccc12)C(=O)NCC(=O)O	Tau fil binding inconclusive (no result: PK Bst, ERK AVP inh, 15-hLO inh)
CN(C)c1ncc2nc(CCc3ccccc3)c(=O)n(Cc3cccs3)c2n1	15-hLO inh inconclusive (no result: PK Bst)
O=CNC1CCCc2c1[nH]c1ccc(Cl)cc21 (configuration not stated)	15-hLO inh inconclusive (no result: PK Bst)
CCN(CC)c1nc2cc(OC)ccc2cc1C#N	none (no result: PK Bst)
CCCn1c(C)nc2c(NC3CCN(Cc4ccccc4)C3)nc(C)nc21 (configuration not stated)	none (no result: PK Bst, Luciferase inh)
C#CCCCO/N=C1/C[C@@H](O)[C@@H](O)[C@@H]2[C@@H]3C(=O)N(Cc4ccc5c(c4)OCO5)C(=O)[C@H]3CC[C@H]12	none (no result: PK Bst, Tau fil binding, Pol III holo inh)
CC(C)c1ccc(/C(C(=O)O)=C(\O)C(=O)O)cc1	none (no result: PK Bst)
CCC(=O)Nc1ccc(NC(=O)c2ccco2)c(OC)c1	none (no result: PK Bst)
CN1CCN(c2ncc3nc(-c4ccccc4)c(=O)n(CCC#N)c3n2)CC1	none (no result: PK Bst)
NCCC[C@H](N)CC(=O)N[C@H]1CNC(=O)[C@@H]([C@@H]2C[C@H](O)N=C(N)N2)NC(=O)/C(=C/NC(N)=O)NC(=O)[C@@H](CO)NC(=O)[C@@H](CO)NC1=O	none (no result: PK Bst)
CN=c1scc(C)n1/N=C/c1ccc(O)cc1	PK Bst 6.8, Tau fil binding inconclusive, Pol III holo inh inconclusive, Luciferase inh 13µM
O=C(c1cccn2c(=O)c3cc(Br)ccc3nc12)N1CCN(c2ccccn2)CC1	none
COC(=O)c1ccc(NC(=O)c2ccc(CN3CCOCC3)cc2)cc1	ERK AVP inh inconclusive
COc1ccc(OC)c(S(=O)(=O)n2ccnc2)c1	none (no result: PK Bst, ERK AVP inh)
CCOc1ccc(NC(=O)Nc2ccc3nccnc3c2)cc1	Tau fil binding 25µM (no result: PK Bst)
Oc1c(Br)cc(Br)cc1CN(Cc1cc(Br)cc(Br)c1O)C1CCCCC1	none (no result: PK Bst)
COc1ccc(-c2nc3cncnc3n(-c3ccccc3)c2=O)cc1	none (no result: PK Bst)
CN(C)c1ccc(-c2nccc(NCc3cccs3)n2)cc1	Luciferase inh 0.5µM, 15-hLO inh inconclusive (no result: PK Bst)
CC(=O)Nc1ccc(-c2cn3ccsc3n2)cc1	PK Bst inconclusive, Luciferase inh 15.8µM
CCOC(=O)N1CCC(NC(=O)c2cccc3c2C(=O)N(Cc2cccnc2)C3)CC1	none
